# Measured values reported in PubChem BioAssay (NCATS).
# Inconclusive results are not listed. Unmarked numbers belong to inactive results. Active and inactive are the calls of the source. The call rests on the fitted dose curve; in most records, active means well fitted cell-killing curve with a large enough effect; inconclusive means small, poorly fitted or top-dose-only effect, or effect the other way; inactive means no such curve, though single readings can be large or run the other way. Non-standard residues stand in square brackets, D forms with d. Residues, ends and D or L forms follow the SMILES beside them. *: point of attachment. Nva = CCC[C@H](N)C(=O)O; Cbz = O=C(OCc1ccccc1)*
# Assay: Quantitative High-Throughput drug screen in 47 multiple myeloma cell lines against the NCATS MIPE library collection: MOLP8_DSMZ cell viability assay (AID 1918977); further: nearly all actives have a fitted effect of over 45% in size
# Conditions: MOLP8 myeloma viability, CellTiter-Glo ATP luminescence, 48 h; series mostly up to 45.8 µM; viability (% of control): at the top concentration
# Excerpt: PI: Beverly A. Mock Ph.D.
# Laboratory of Cancer Biology and Genetics,
# Center for Cancer Research, National Cancer Institute,
# National Institute of Health, Bethesda, Maryland
# Drug resistance and disease progression are common in multiple myeloma (MM) patients, underscoring the need for new therapeutic combinations. […] We hypothesized that effective combinations would reduce MYC expression and enhance p16 activity. […] These preclinical data identify potentially useful drug combinations for evaluation in drug-resistant MM and reveal potential mechanisms of combined drug sensitivity.
# Described herein is the primary MIPE qHTS used to cherrypick compounds. Validated compounds were then further tested for potential synergistic activiy.
# [1] Peat TJ, Gaikwad SM, Dubois W, Gyabaah-Kessie N, Zhang S, Gorjifard S, Phyo Z, Andres M, Hughitt VK, Simpson RM, Miller MA, Girvin AT, Taylor A, Williams D, D'Antonio N, Zhang Y, Rajagopalan A, Flietner E, Wilson K, Zhang X, Shinn P, Klumpp-Thomas C, McKnight C, Itkin Z, Chen L, Kazandijian D, Zhang J, Michalowski AM, Simmons JK, Keats J, Thomas CJ, Mock BA. Drug combinations identified by high-throughput screening promote cell cycle transition and upregulate Smad pathways in myeloma. Cancer Lett. 2023 Aug 1;568:216284. doi: 10.1016/j.canlet.2023.216284. Epub 2023 Jun 24. PMID: 37356470; PMCID: PMC10408729.
# SEQUENCE No. (e.g., 1, 2, 3, etc.); […] (e.g., Cells, Incubation, Reagent, etc.); VALUE and DESCRIPTION.
# 1; Cells; 5 uL; white, solid bottom 1536-well Greiner assay plate.
# 2; Compounds; 23 nL; Kalypsis pin tool (Wako USA) equipped with a 1536-well pin head to transfer to the assay plates.
# 3; Incubation; 48 hours; 37C incubation.
# 4; Reagent;5uL; CellTiter Glo (Promega).
# 5; Detector; 425V; Luminescence; Viewlux PerkinElmer.
# NOTES (numbers refer to Sequence numbers above)
# 1. The cell-based screening methods employed in this study were like those previously published. Briefly, the corresponding myeloma cell lines were screened in 1,536-well plates with 500 cells, 5-uL per well for inhibition of cell viability (assessed by measuring ATP levels with CellTiterGlo).
# 2. NCATS MIPE 4.0 library of approved and investigational drugs were added using the Kalypsis pin tool. Wells treated with DMSO only for 100% viability and media only for 0% viability were used as controls.
# 3. The assay plates were covered and incubated for 48 hours in a 37C, 5% CO2 incubator with controlled humidity.
# 4. After 48 hours, CellTilter-GloTM luminescent substrate mix (Promega) reagent was added to the assay plate and plates we incubated for 5 min at room temperature.
# 5. Signal was measured as median relative luminescence units on a ViewLux (PerkinElmer) multiplate reader.
# [1] Heske CM, Davis MI, Baumgart JT, Wilson K, Gormally MV, Chen L, Zhang X, Ceribelli M, Duveau DY, Guha R, Ferrer M, Arnaldez FI, Ji J, Tran HL, Zhang Y, Mendoza A, Helman LJ, Thomas CJ. Matrix Screen Identifies Synergistic Combination of PARP Inhibitors and Nicotinamide Phosphoribosyltransferase (NAMPT) Inhibitors in Ewing Sarcoma. Clin Cancer Res. 2017 Dec 1;23(23):7301-7311. doi: 10.1158/1078-0432.CCR-17-1121. Epub 2017 Sep 12. PMID: 28899971; PMCID: PMC6636827.
# Potency means the concentration at half of the fitted maximal effect.
Structure (SMILES),Potency,viability (% of control)
CC(C)C[C@H](NC(=O)[C@@H](NC(=O)c1cccc(-c2ccccc2)n1)[C@@H](C)O)B(O)O,29.6 nM (active),–
C#C[C@]1(O)CC[C@@H]2[C@@H]3CCC4=CC(=O)CC[C@@H]4[C@H]3CC[C@@]21CC,23500 nM (active),–
CCCCCCCCc1ccc(CCC(N)(CO)CO)cc1,14800 nM (active),–
O=C(C=Cc1ccc(CN(CCO)CCc2c[nH]c3ccccc23)cc1)NO,83.3 nM (active),–
Cc1cnc(Nc2ccc(CN3CCOCC3)cc2)nc1Nc1cccc(S(=O)(=O)NC(C)(C)C)c1,2090 nM (active),–
N#CNC(=NCCCCCCOc1ccc(Cl)cc1)Nc1ccncc1,23.5 nM (active),–
C[C@H](NCc1ccc(OCc2cccc(F)c2)cc1)C(N)=O,2640 nM (active),–
C=CC(=O)Nc1ccc2ncnc(Nc3ccc(OCc4cccc(F)c4)c(Cl)c3)c2c1,6620 nM (active),–
O=c1ccn([C@@H]2O[C@H](CO)[C@H](O)[C@@H]2F)c(=O)[nH]1,–,74.4%
C=C[C@@H]1CN2CCC1C[C@H]2[C@H](O)c1ccnc2ccc(OC)cc12 (stereo not given in full),–,67.7%
CS[C@H]1SC[C@@H]2C(=O)N(C)[C@H](C(C)C)C(=O)OC[C@H](NC(=O)c3cnc4ccccc4n3)C(=O)N[C@H](C)C(=O)N(C)[C@@H]1C(=O)N(C)[C@H](C(C)C)C(=O)OC[C@H](NC(=O)c1cnc3ccccc3n1)C(=O)N[C@H](C)C(=O)N2C,4.7 nM (active),–
CC(=O)O[C@@]12CO[C@H]1C[C@H](O)[C@@]1(C)C(=O)[C@H](O)C3=C(C)[C@@H](OC(=O)C(O)[C@@H](NC(=O)OC(C)(C)C)c4ccccc4)C[C@@](O)([C@@H](OC(=O)c4ccccc4)[C@@H]21)C3(C)C (stereo not given in full),–,64.1%
Nc1nc(N)c2nc(-c3cccc(O)c3)c(-c3cccc(O)c3)nc2n1,26400 nM (active),–
COc1ccc(S(=O)(=O)Nc2cc(-c3c(O)ccc4ccccc34)c(O)c3ccccc23)cc1,7430 nM (active),–
CN(C)CC(=O)N1CCC(c2ccc(NC(=O)c3ncc(C#N)[nH]3)c(C3=CCCCC3)c2)CC1,5260 nM (active),–
C[C@H](NCc1ccc2c(c1)nc(NC(=O)c1ccc(-c3cn[nH]c3)s1)n2CCc1ccccc1)C(C)(C)C,590 nM (active),–
CCC[C@H]1C[C@H](C(=O)N[C@@H]([C@@H]2O[C@@H](SC)[C@@H](O)[C@@H](O)[C@@H]2O)[C@H](C)Cl)N(C)C1,–,130%
Cn1c(Nc2ccc(C(F)(F)F)cc2)nc2cc(Oc3ccnc(-c4ncc(C(F)(F)F)[nH]4)c3)ccc21,6620 nM (active),–
NC(=O)Nc1cc(-c2ccc(CN3CCOCC3)cc2)sc1C(N)=O,14800 nM (active),–
Oc1cc2c(cc1O)C1c3ccc(O)c(O)c3OCC1(O)C2 (stereo not given),–,92.5%

Structure (SMILES),Potency,viability (% of control)
Cn1cc(-c2ccc3ncc(Cc4ccc5ncccc5c4)n3n2)cn1,–,102%
O=C1NCCc2[nH]c(-c3ccncc3)cc21,1660 nM (active),–
O=C(CCCCCCC(=O)Nc1cccnc1)NO,3320 nM (active),–
Cc1ccc2nc(NCCN)c3ncc(C)n3c2c1,4180 nM (active),–
CCN(C(=O)c1c(O)c2c(Cl)cccc2n(C)c1=O)c1ccccc1,–,126%
C[C@@H]1[C@H](C)CC[C@]2(C(=O)O)CC[C@]3(C)C(=CC[C@@H]4[C@@]5(C)C[C@@H](O)[C@H](O)[C@@](C)(CO)[C@H]5CC[C@]43C)[C@@H]12,–,107%
Oc1ccc(-c2ccc(-c3cc(Nc4cccc(CNC5CC5)c4)n[nH]3)cc2)c(O)c1,2090 nM (active),–
O=[N+]([O-])c1cn2c(n1)OC[C@@H](OCc1ccc(OC(F)(F)F)cc1)C2,–,98%
CC(C)c1cc(C(C)C)c(CC(=O)NS(=O)(=O)Oc2c(C(C)C)cccc2C(C)C)c(C(C)C)c1,20900 nM (active),–
CC(C(C)N1CC(=O)NC(=O)C1)N1CC(=O)NC(=O)C1 (stereo not given),10.5 nM (active),–
CCC[C@@H](C=O)NC(=O)[C@H](CC(C)C)NC(=O)[C@H](CC(C)C)NC(=O)OCc1ccccc1 (Cbz-Leu-Leu-[Nva]-aldehyde),1180 nM (active),–
CN(C)c1ccc(C(=O)NCCCCCCC(=O)NO)cc1,743 nM (active),–
NC1=N[C@H]2[C@H](CS[C@H]2CCCCC(=O)O)N1,–,94.6% [at 23.2 µM]
COc1cc(CCc2cc(NC(=O)c3ccc(N4C[C@@H](C)N[C@@H](C)C4)cc3)n[nH]2)cc(OC)c1,18700 nM (active),–
Cc1ncc(-c2ccnc(Nc3ccc(S(C)(=O)=O)cc3)n2)n1C(C)C,1320 nM (active),–
C[C@H]1O[C@H](O[C@H]2[C@H](O)[C@@H](O)[C@@H](O[C@H]3[C@H](O)[C@@H](O)C(O)O[C@H]3CO)O[C@H]2CO)[C@H](O)[C@@H](O)[C@H]1N[C@H]1C=C(CO)[C@@H](O)[C@H](O)[C@@H]1O (stereo not given in full),–,132%
N#Cc1c(C2CCNCC2)cc(-c2c(O)cccc2OCC2CC2)nc1N,14800 nM (active),–
O=c1c(O)c(-c2ccc(O)c(O)c2)oc2cc(O)ccc12,18700 nM (active),–
COc1cccc2c1C(=O)c1c(O)c3c(c(O)c1C2=O)C[C@@](O)(C(C)=O)C[C@H]3O[C@H]1C[C@H](N)[C@H](O)[C@H](C)O1,132 nM (active),–
CCn1c(=O)c2c(nc(C=Cc3ccc(OC)c(OC)c3)n2C)n(CC)c1=O,–,98.3%
